SMILES strings stand for the structures. Records with an inconclusive call do not appear. Some structures have more than one record in an assay (separate samples or runs), and their calls can disagree. The source made the active and inactive calls. Rule for the calls, unless noted: active = hit-call score of the fitted dose curve at least 0.9, where 1 is the maximum; inconclusive = response in the unintended direction; inactive = score below 0.9.

A short description of assay [1]: ATG_TAL_CIS: Attagene CIS-FACTORIAL HepG2 Assay for human TAL Basal Promoter (AID 2282966; active = hit-call score of the fitted dose curve at least 0.9, where 1 is the maximum; inactive = score below 0.9;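 note: background control endpoint measuring basal TAL promoter reporter mRNA not a specific factor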). Particulars: HepG2 Attagene cis-factorial TAL promoter reporter; actives raise or lower the signal. In a few lines: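 Endogenous transcription-factor activity is sensed in HepG2 cells through transfected cis-promoter reporter constructs. After 24 h dosing, reporter transcripts are quantified by RT-PCR and capillary electrophoresis. Gain or loss of signal is fitted relative to DMSO.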

Assay [2] can be described thus: ATG_TGFb_CIS: Attagene CIS-FACTORIAL HepG2 Assay for human Transforming Growth Factor (TGF) (AID 2282967; active = hit-call score of the fitted dose curve at least 0.9, where 1 is the maximum; inactive = score below 0.9). The settings on record: HepG2 Attagene CIS TGFb reporter, mRNA transcription; actives raise or lower the signal. In a few lines:
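Liver HepG2 line, cis-factorial reporter panel, 24 h dosing. Quantitation: RT-PCR products labeled with 6-FAM, cut with HpaI, resolved by capillary electrophoresis; DMSO-referenced bidirectional analysis.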

Assay [3] is described as follows: ATG_VDRE_CIS: Attagene CIS-FACTORIAL HepG2 Assay for human Vitamin D Receptor Element (VDRE) (AID 2282968; active = hit-call score of the fitted dose curve at least 0.9, where 1 is the maximum; inactive = score below 0.9). Particulars: HepG2 VDRE cis-reporter transcription, actives raise or lower the signal. In outline:
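Transfected HepG2 reporter cells, chemical treatment 24 h. RNA isolated, cDNA amplified with reporter-specific primers, products analysed by capillary electrophoresis. Endpoint fitted in both directions versus DMSO.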

Assay [4] has as its target Nuclear receptor subfamily 1 group I member 3 (Homo sapiens) (UniProt Q14994). The assay can be described thus: ATG_CAR_TRANS: Attagene TRANS-FACTORIAL HepG2 Assay for human Constitutive Androstane Receptor (CAR) (AID 2282969).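 Note: activators raise reporter mRNA above DMSO so AC50 marks induction.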 Particulars: HepG2 Attagene TRANS-FACTORIAL CAR reporter. In a few lines:
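Steps: transient transfection of HepG2 with multiple GAL4-UAS reporter units; 24 h compound incubation; RNA isolation, RT-PCR, 6-FAM primer extension, HpaI digest; capillary electrophoresis. Gain-of-signal relative to DMSO negative control.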

The target of assay [5] is X-box-binding protein 1 (Homo sapiens) (UniProt P17861). The assay can be described thus: ATG_Xbp1_CIS: Attagene CIS-FACTORIAL HepG2 Assay for human X-box Binding Protein 1 (XBP1) (AID 2282972; active = hit-call score of the fitted dose curve at least 0.9, where 1 is the maximum; inactive = score below 0.9). Particulars: HepG2 XBP1 cis-element reporter, Attagene multiplex; actives raise or lower the signal. In a few lines:
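Human hepatoma HepG2, cis-element reporter system, 24 h treatment; mRNA quantified by RT-PCR/CE fluorescence; fit relative to DMSO.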

Assay [6] is described as follows: ATG_M_19_TRANS: Attagene TRANS-FACTORIAL HepG2 Assay for M19 Transcription Factor (Internal Marker) (AID 2282974). Particulars: HepG2 Attagene TRANS-FACTORIAL M19 internal marker reporter. In outline:
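Cells: human HepG2, transiently transfected with multiplexed reporter transcription units. Exposure: 24 h. Detection: RT-PCR of reporter mRNA with capillary electrophoresis. Analysis: gain-of-signal vs DMSO.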

A short description of assay [7]: ATG_GAL4_TRANS: Attagene TRANS-FACTORIAL HepG2 Assay for GAL4 (Internal Marker) (AID 2282976). The settings on record: HepG2 Attagene TRANS GAL4 internal marker reporter. In a few lines:
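Fluorescence from capillary electrophoresis of labelled RT-PCR products quantifies reporter mRNA induction after 24 h dosing of HepG2 cells carrying transfected GAL4-UAS reporter transcription units. Vehicle DMSO serves as baseline.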

In assay [8] the target is Glucocorticoid receptor (Homo sapiens) (UniProt P04150). The assay can be described thus: ATG_GR_TRANS: Attagene TRANS-FACTORIAL HepG2 Assay for human Glucocorticoid Receptor (GR) (AID 2282978).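 Note: activators score as hits since higher reporter transcript over DMSO is fitted.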 Particulars: HepG2 Attagene TRANS GR reporter, mRNA transcription. In outline:
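In this trans-factorial format, exogenous NR-GAL4 chimeric proteins in transfected HepG2 cells regulate GAL4-UAS reporter transcription. After 24 h treatment, reporter mRNA induction relative to DMSO is read by RT-PCR and capillary electrophoresis.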

The target of assay [9] is Bile acid receptor (Homo sapiens) (UniProt Q96RI1). The assay is described as follows: ATG_FXR_TRANS: Attagene TRANS-FACTORIAL HepG2 Assay for Farnesoid X Receptor (FXR) (AID 2282979).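 Note: hits raise reporter mRNA above DMSO so AC50 marks FXR activation.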 The settings on record: HepG2 Attagene TRANS FXR-GAL4 reporter transcription. In a few lines:
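Chimeric FXR-GAL4 activity in transiently transfected human HepG2 liver cells is scored as induction of reporter mRNA after 24 h of dosing. Detection uses RT-PCR with fluorescent labelling and capillary electrophoresis, with DMSO serving as baseline.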

Assay [10] deals with Transcriptional activator Myb (Homo sapiens) (UniProt P10242). The assay can be described thus: ATG_Myb_CIS: Attagene CIS-FACTORIAL HepG2 Assay for human Myeloblastosis (Myb) Proto-Oncogene Transcription Factor (AID 2282986; active = hit-call score of the fitted dose curve at least 0.9, where 1 is the maximum; inactive = score below 0.9). The settings on record: HepG2 Attagene CIS-FACTORIAL Myb reporter transcription; actives raise or lower the signal. In a few lines:
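Steps: transfect HepG2 with cis-regulated reporter units; dose with chemical for 24 h; isolate RNA, reverse-transcribe, PCR-amplify and FAM-label reporter sequences; digest with HpaI; resolve by capillary electrophoresis. Activity fitted in both directions relative to DMSO.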

The target of assay [11] is Nuclear respiratory factor 1 (Homo sapiens) (UniProt Q16656). The assay is described as follows: ATG_NRF1_CIS: Attagene CIS-FACTORIAL HepG2 Assay for human Nuclear Respiratory Factor 1 (NRF1) Orphan Gene (AID 2282987; active = hit-call score of the fitted dose curve at least 0.9, where 1 is the maximum; inactive = score below 0.9). Particulars: HepG2 NRF1 cis-element reporter, Attagene multiplex; actives raise or lower the signal. In a few lines: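 Fluorescence intensity of labelled reporter cDNA fragments, resolved by capillary electrophoresis, served as readout for NRF1 cis-element activity. Transiently transfected HepG2 cells were dosed for 24 hours; activity in either direction was fitted against DMSO negative control.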

Assay [12] concerns the target Hepatocyte nuclear factor 4-alpha (Homo sapiens) (UniProt P41235). The assay is described as follows: ATG_HNF4a_TRANS: Attagene TRANS-FACTORIAL HepG2 Assay for human Hepatocyte Nuclear Factor 4 alpha (HNF4a) (AID 2282982). The settings on record: HepG2 HNF4a transactivation reporter, mRNA readout. In a few lines: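 Using HepG2 liver cells transfected with GAL4-UAS reporter units, chemical-induced mRNA increases were assessed after 24 hours. Fluorescent RT-PCR fragments were separated by capillary electrophoresis and compared with DMSO negative controls.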

The nature of assay [13]: ATG_M_06_TRANS: Attagene TRANS-FACTORIAL HepG2 Assay for M06 Transcription Factor (Internal Marker) (AID 2282983).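 Note: reporter transcript level by RT-PCR then capillary electrophoresis fluorescence.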 Particulars: HepG2 Attagene TRANS M06 internal marker reporter. In a few lines:
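Human liver HepG2 cells bearing transiently transfected chimeric NR-GAL4 reporter units were treated with chemicals for 24 h. Total RNA was reverse-transcribed, reporter sequences amplified and labelled, then quantified by capillary electrophoresis. Activity was fitted upward relative to DMSO.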

Assay [14] is described as follows: ATG_M_32_TRANS: Attagene TRANS-FACTORIAL HepG2 Assay for M32 Transcription Factor (Internal Marker) (AID 2282984).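 Note: transcript level of a background control reporter unit measured by RT-PCR and capillary electrophoresis.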 The settings on record: HepG2 Attagene TRANS M32 internal marker reporter. In a few lines: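 Fluorescence-detected mRNA induction, HepG2 liver cells, 24 h after dosing. Multiple GAL4-UAS reporter units introduced by transient transfection; background-control endpoint analysed for gain of signal against DMSO.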

The target in assay [15] is Estrogen receptor (Homo sapiens) (UniProt P03372). The assay is described as follows: ATG_ERa_TRANS: Attagene TRANS-FACTORIAL HepG2 Assay for human Estrogen Receptor alpha (ERa) (AID 2282970). The settings on record: HepG2 Attagene TRANS ERa GAL4 reporter, mRNA. In a few lines:
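Transfected HepG2 cells carrying GAL4-UAS-driven reporter units were dosed for 24 hours. Total RNA was reverse-transcribed, reporter sequences PCR-amplified, FAM-labelled, HpaI-digested and resolved by capillary electrophoresis. Increases over DMSO control defined activity.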

For assay [16], the target named is Steroid hormone receptor ERR1 (Homo sapiens) (UniProt P11474). The assay is described as follows: ATG_ERRa_TRANS: Attagene TRANS-FACTORIAL HepG2 Assay for human Estrogen-Related Receptor alpha (ERRa) (AID 2282971). The settings on record: HepG2 Attagene TRANS reporter, ERRa transactivation. In outline: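 HepG2 cells were transiently transfected with multiple GAL4-UAS reporter units, then dosed with compound for 24 h. Total RNA was reverse-transcribed, reporter cDNA PCR-amplified and fluorescently labelled, and fragments resolved by capillary electrophoresis; induction was compared with DMSO.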
Sequence of Steroid hormone receptor ERR1 (Homo sapiens) (P11474 whole entry, looked up, the tested form may be a part): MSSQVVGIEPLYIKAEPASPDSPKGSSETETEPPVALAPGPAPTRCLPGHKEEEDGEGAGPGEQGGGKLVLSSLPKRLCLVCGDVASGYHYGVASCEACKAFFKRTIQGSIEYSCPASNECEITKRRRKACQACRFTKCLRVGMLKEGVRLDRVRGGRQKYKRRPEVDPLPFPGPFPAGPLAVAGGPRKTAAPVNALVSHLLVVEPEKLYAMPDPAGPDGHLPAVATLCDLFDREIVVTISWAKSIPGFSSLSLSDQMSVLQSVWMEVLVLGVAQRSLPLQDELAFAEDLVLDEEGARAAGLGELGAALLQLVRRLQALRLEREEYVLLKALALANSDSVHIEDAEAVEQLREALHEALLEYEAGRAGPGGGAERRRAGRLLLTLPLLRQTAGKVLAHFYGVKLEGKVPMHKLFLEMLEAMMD

Assay [17] concerns the target Estrogen-related receptor gamma (Homo sapiens) (UniProt P62508). The assay can be described thus: ATG_ERRg_TRANS: Attagene TRANS-FACTORIAL HepG2 Assay for human Estrogen-Related Receptor gamma (ERRg) (AID 2282977).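 Note: hits increase reporter signal over DMSO so potencies reflect activators.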 Particulars: HepG2 Attagene TRANS reporter, ERRg transactivation. In a few lines: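 Readout: fluorescent reporter-mRNA fragments resolved by capillary electrophoresis after RT-PCR and HpaI cut. Cells: transiently transfected HepG2 carrying GAL4-UAS reporters driven by exogenous NR-Gal4 chimeras, dosed 24 h. Activity fitted upward relative to DMSO baseline.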

For assay [18], the target named is Oxysterols receptor LXR-alpha (Homo sapiens) (UniProt Q13133). The assay is described as follows: ATG_LXRa_TRANS: Attagene TRANS-FACTORIAL HepG2 Assay for human Liver X Receptor alpha (LXRa) (AID 2282980). Particulars: HepG2 Attagene TRANS reporter, LXRa transactivation. In a few lines:
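Transient HepG2 transfectants, 24 h dosing, RT-PCR/CE mRNA reporter quantitation; gain-of-signal vs DMSO.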

The target in assay [19] is Oxysterols receptor LXR-beta (Homo sapiens) (UniProt P55055). The assay can be described thus: ATG_LXRb_TRANS: Attagene TRANS-FACTORIAL HepG2 Assay for human Liver X Receptor beta (LXRb) (AID 2282981). The settings on record: HepG2 Attagene TRANS GAL4-LXRb reporter, mRNA. In a few lines: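 Liver-derived HepG2 cells transfected with Gal4-responsive reporters were dosed for 24 h. Activation was scored as rise in reporter mRNA, by RT-PCR and capillary electrophoresis, above DMSO baseline.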
Sequence of Oxysterols receptor LXR-beta (Homo sapiens) (P55055 whole entry, looked up, the tested form may be a part): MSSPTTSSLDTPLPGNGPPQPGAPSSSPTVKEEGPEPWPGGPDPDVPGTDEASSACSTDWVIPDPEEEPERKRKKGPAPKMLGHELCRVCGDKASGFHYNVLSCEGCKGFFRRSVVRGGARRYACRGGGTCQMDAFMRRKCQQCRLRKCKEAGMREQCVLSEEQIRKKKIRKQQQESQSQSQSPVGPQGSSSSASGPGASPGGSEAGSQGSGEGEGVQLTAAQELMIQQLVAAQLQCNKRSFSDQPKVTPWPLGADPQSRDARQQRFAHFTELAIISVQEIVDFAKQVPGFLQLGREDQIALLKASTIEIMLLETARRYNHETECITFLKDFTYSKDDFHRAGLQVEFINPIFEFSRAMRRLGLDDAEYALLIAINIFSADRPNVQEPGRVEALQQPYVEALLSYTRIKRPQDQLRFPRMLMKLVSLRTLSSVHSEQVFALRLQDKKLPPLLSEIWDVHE

Assay [20] has as its target Nuclear receptor subfamily 4 group A member 2 (Homo sapiens) (UniProt P43354). The assay is described as follows: ATG_NURR1_TRANS: Attagene TRANS-FACTORIAL HepG2 Assay for human Nuclear Receptor Related Protein 1 (NURR1) (AID 2282985). The settings on record: HepG2 Attagene TRANS reporter, mRNA readout. In outline:
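Chimeric NR-Gal4 proteins were expressed in human HepG2 cells bearing GAL4-UAS reporter units, and induced reporter mRNA was quantified 24 h post-dosing by RT-PCR and capillary electrophoresis.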

Sequence of Nuclear receptor subfamily 1 group I member 3 (Homo sapiens) (Q14994 whole entry, looked up, the tested form may be a part): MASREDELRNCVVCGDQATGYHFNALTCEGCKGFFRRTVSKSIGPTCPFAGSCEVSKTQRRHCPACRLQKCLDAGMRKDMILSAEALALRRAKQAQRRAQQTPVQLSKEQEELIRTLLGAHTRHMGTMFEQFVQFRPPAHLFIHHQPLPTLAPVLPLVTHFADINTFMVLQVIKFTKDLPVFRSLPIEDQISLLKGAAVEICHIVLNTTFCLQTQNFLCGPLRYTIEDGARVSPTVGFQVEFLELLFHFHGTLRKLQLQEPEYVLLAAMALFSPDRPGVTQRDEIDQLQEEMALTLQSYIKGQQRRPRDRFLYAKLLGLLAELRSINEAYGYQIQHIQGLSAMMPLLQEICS
Sequence of Estrogen receptor (Homo sapiens) (P03372 whole entry, looked up, the tested form may be a part): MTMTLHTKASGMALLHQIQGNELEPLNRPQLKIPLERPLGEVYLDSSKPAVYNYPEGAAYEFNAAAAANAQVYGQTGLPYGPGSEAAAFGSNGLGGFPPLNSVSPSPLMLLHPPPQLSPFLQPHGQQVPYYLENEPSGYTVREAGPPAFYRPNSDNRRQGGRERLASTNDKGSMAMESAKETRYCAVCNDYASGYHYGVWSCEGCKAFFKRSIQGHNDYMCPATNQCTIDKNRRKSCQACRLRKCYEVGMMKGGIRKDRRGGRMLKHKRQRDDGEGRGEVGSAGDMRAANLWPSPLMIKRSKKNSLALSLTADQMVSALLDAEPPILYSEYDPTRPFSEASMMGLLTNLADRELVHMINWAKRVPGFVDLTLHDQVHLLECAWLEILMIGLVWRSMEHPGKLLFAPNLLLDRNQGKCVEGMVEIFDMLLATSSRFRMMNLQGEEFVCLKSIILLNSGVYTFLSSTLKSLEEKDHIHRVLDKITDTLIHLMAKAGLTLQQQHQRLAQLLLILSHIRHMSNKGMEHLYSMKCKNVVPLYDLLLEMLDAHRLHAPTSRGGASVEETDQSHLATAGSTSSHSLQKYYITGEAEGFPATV
Sequence of Transcriptional activator Myb (Homo sapiens) (P10242 whole entry, looked up): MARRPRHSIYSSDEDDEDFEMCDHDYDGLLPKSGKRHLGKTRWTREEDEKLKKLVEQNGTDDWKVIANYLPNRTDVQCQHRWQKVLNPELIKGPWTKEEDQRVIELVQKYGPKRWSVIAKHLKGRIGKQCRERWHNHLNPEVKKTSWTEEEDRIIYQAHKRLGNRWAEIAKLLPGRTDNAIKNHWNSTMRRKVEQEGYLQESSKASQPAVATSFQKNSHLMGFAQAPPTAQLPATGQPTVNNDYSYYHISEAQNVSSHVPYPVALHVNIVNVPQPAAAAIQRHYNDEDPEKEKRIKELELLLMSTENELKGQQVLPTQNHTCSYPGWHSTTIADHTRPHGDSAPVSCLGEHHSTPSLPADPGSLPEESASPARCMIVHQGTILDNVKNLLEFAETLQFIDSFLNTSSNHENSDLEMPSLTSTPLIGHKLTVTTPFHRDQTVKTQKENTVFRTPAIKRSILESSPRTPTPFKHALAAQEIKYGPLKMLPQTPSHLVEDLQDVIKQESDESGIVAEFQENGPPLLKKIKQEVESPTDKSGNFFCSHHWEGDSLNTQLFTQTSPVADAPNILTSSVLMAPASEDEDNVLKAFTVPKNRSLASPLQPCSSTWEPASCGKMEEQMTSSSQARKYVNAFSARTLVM
Sequence of Estrogen-related receptor gamma (Homo sapiens) (P62508 whole entry, looked up, the tested form may be a part): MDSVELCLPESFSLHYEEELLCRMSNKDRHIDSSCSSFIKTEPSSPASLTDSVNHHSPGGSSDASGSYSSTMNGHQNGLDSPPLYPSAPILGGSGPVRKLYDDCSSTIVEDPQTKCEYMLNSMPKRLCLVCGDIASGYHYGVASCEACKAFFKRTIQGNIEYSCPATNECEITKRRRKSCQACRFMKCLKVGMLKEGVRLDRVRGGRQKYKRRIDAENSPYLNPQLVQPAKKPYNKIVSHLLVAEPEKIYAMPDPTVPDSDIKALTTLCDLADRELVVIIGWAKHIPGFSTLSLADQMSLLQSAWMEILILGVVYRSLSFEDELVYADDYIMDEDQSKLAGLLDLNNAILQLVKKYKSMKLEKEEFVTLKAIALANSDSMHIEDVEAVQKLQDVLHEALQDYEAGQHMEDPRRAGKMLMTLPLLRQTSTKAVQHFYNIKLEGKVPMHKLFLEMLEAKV
Sequence of Glucocorticoid receptor (Homo sapiens) (P04150 whole entry, looked up, the tested form may be a part): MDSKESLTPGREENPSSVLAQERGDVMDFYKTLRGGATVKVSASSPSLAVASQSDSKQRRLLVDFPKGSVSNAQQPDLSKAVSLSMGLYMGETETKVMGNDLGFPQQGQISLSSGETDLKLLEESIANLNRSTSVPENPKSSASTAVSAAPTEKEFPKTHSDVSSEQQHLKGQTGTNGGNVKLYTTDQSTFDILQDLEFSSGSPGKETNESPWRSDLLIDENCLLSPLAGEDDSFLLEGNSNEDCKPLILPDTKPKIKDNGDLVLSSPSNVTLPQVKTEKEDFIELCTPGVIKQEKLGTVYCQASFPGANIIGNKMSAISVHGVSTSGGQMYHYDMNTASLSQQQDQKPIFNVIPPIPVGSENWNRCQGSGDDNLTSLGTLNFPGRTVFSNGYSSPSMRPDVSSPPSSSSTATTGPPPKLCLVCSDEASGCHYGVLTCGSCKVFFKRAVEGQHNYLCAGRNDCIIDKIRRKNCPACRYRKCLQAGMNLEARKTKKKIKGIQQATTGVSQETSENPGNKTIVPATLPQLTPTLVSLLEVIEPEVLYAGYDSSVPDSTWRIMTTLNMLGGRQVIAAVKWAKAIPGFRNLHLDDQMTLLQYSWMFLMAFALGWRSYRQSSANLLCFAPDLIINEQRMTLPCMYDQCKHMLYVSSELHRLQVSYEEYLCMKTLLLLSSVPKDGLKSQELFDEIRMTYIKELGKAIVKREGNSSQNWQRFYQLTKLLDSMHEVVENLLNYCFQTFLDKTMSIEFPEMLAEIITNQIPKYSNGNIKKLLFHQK
Sequence of Hepatocyte nuclear factor 4-alpha (Homo sapiens) (P41235 whole entry, looked up, the tested form may be a part): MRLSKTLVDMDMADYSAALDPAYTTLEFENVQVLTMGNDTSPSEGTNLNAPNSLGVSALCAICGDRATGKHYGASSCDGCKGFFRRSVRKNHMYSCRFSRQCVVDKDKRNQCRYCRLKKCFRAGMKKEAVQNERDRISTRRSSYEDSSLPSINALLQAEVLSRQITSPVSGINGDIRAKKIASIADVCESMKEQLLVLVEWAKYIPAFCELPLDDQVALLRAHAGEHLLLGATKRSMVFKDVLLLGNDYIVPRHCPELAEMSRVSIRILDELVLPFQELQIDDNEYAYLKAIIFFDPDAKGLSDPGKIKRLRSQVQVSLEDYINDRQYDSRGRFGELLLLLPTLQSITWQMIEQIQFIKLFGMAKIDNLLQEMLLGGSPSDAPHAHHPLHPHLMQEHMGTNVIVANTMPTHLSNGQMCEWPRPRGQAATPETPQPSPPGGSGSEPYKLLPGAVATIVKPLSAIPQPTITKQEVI
Sequence of X-box-binding protein 1 (Homo sapiens) (P17861 whole entry, looked up): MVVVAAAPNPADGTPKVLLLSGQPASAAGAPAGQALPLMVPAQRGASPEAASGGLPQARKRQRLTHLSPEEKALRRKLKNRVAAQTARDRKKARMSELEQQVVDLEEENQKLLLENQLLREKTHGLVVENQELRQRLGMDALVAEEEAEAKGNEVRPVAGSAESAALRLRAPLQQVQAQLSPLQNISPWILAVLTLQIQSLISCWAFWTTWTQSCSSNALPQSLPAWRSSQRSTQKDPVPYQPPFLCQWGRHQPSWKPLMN
Sequence of Bile acid receptor (Homo sapiens) (Q96RI1 whole entry, looked up, the tested form may be a part): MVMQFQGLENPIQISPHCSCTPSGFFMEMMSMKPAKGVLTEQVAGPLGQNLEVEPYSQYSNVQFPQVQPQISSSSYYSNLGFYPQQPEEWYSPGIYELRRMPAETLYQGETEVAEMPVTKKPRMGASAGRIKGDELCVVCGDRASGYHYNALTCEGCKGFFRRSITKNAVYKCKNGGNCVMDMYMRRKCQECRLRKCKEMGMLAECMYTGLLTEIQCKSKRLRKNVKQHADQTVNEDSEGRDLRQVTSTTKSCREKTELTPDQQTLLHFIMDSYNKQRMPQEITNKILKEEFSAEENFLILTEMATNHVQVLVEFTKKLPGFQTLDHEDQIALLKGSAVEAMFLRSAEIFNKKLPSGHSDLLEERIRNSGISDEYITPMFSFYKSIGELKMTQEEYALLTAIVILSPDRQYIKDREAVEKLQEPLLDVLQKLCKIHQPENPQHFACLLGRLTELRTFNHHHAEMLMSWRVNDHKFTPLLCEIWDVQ

Turning to `FCOC(C(F)(F)F)C(F)(F)F`, the outcome in assay [1], in assay [2], in [3], in [4], in assay [5] and in [6] was inactive. For the same molecule, the molecule was classed as inactive in assay [7], in assay [8], in assay [9], in assay [10] and in assay [11].
On to `O=S(=O)(O)c1ccc2cc(O)ccc2c1`, for which the call in [1], in assay [2], in [3], in assay [4], in assay [5] and in assay [6] was inactive. Also, the outcome in [8], in assay [12], in [13], in [14], in [10] and in [11] was inactive.
In the case of `O=C1C=CC(=O)N1c1cccc(N2C(=O)C=CC2=O)c1`, the call in assay [1], in [2], in assay [3], in [15], in [16] and in assay [5] was inactive. In addition, the molecule was classed as inactive in assay [17], in assay [8], in [9], in [18], in [19] and in assay [12]. Moreover, the molecule was called inactive in assay [13], in [14], in assay [10] and in assay [11].
As for `c1cc[nH]c1`, the outcome in [1], in [2], in [3], in assay [15], in assay [16] and in assay [5] was inactive. Also, the call in assay [7], in assay [8], in assay [13], in assay [10] and in assay [11] was inactive.
Consider `COc1cc([N+](=O)[O-])ccc1N`, for which the call in assay [1], in assay [2], in [3], in assay [4], in [5] and in assay [6] was inactive. Also, the result in assay [7], in assay [19], in assay [10] and in [11] was inactive.
Turning to `O=C(c1cc(O)c(O)c(O)c1)c1ccc(O)c(O)c1O`, the molecule was classed as inactive in assay [1], in [2], in assay [3], in [4], in [5] and in assay [17]. The molecule was called inactive in assay [8], in assay [9], in assay [18], in [12], in [13] and in assay [14]. Moreover, the result in assay [20], in [10] and in [11] was inactive.
For `FC1(F)C=CC(F)(F)C1(F)F`, the result in assay [1], in [2], in [3], in assay [15], in assay [16] and in assay [5] was inactive. The molecule was classed as inactive in assay [6], in assay [17], in [8], in assay [9], in assay [18] and in [10]. Moreover, the outcome in assay [11] was inactive.
With `CC1CCC(CO)CC1` (centres undefined), the call in [1], in [2], in assay [3], in assay [15], in assay [5] and in assay [6] was inactive. The result in assay [7], in [8], in [19], in assay [12], in assay [13] and in assay [14] was inactive. In addition, the molecule was called inactive in assay [20], in [10] and in [11]. Also, the AC50 in [15] is 62.4 µM (active).
